# PubChem BioAssay (EPA / NIEHS)
# “And” between values parts separate entries of the source, which are not always exact repeats. Identical values can stand only once. A structure can be active in one record and inactive in another. The source made the active and inactive calls. The calls were made as follows: active = hit-call score of the fitted dose curve at least 0.9, where 1 is the maximum; inactive = score below 0.9.
# Target: Heat shock factor protein 1 (Homo sapiens) (UniProt Q00613)
# Assay: ATG_HSE_CIS: Attagene CIS-FACTORIAL HepG2 Assay for human Heat Shock Transcription Factor 1 (HSE) (AID 2282953)
# Conditions: HepG2 HSE cis-reporter, Attagene RNA transcription; actives raise or lower the signal
# Method: ATG_CIS is a cell-based, multiplexed-readout assay that uses HepG2, a human liver cell line, with measurements taken at 24 hours after chemical dosing in a 24-well plate.ATG_HSE_CIS is one of 52 assay component(s) measured or calculated from the ATG_CIS assay. It is designed to make measurements of mRNA induction, a form of inducible reporter, as detected with fluorescence intensity signals by Reverse transcription polymerase chain reaction (RT-PCR) and Capillary electrophoresis technology.Data from the assay component ATG_HSE_CIS was analyzed into 1 assay endpoint. This assay endpoint, ATG_HSE_CIS, was analyzed with bidirectional fitting relative to DMSO as the negative control and baseline of activity. Using a type of inducible reporter, measures of mRNA for gain or loss-of-signal activity can be used to understand the reporter gene at the transcription factor-level as they relate to the gene HSF1. Furthermore, this assay endpoint can be referred to as a primary readout, because this assay has produced multiple assay endpoints where this one serves a reporter gene function. To generalize the intended target to other relatable targets, this assay endpoint is annotated to the dna binding intended target family, where the subfamily is heat shock protein.
# Human liver HepG2 cells are transiently transfected with multiple reporter transcription units (MRTUs) in 6-well plates using FuGene 6 reagent (Roche; 3 ml FuGene/1 mg DNA). The MRTU constructs are regulated by a cis-regulating element (promoter). […] A major difference between the CIS and TRANS system is that in CIS activities of endogenous TFs are measured, whereas the TRANS assay evaluates changes in activities of exogenous, chimeric NR-Gal4 proteins. […] At the end of 24 hour incubation, total RNA was isolated using TriZol reagent (Invitrogen). The isolated RNA is then reverse-transcribed using oligo(dT) primer and Mo-MLV reverse transcriptase (Invitrogen) with DNAse I (Ambion) treatment for 30 min. The one-tenth of the produced cDNA was amplified by PCR using Taq DNA polymerase (Invitrogen) and two reporter sequence-specific primers. The PCR products were fluorescently labeled by primer extension with 6-arboxyfluorescein (6-FAM) 5'-labeled reporter sequence-specific primer (2 min at 95 C, 20 s at 68 C and 10 min at 72 C) and these products were digested with 5U of HpaI (New England Biolabs) for 2h at 37 C. The fragments were purified using Qiaquick PCR columns (Qiagen), analyzed on an ABI 3130xL genetic analyzer (Applied Biosystems) with peak positions identified by using a set of X-rhodamine (ROX)-labeled MapMarker1000 molecular weight standards (BioVentures). The raw capillary electrophoresis data was processed using Attagraph software (Attagene).
# Heat shock factor protein 1 (Homo sapiens), sequence (Q00613 whole entry, looked up): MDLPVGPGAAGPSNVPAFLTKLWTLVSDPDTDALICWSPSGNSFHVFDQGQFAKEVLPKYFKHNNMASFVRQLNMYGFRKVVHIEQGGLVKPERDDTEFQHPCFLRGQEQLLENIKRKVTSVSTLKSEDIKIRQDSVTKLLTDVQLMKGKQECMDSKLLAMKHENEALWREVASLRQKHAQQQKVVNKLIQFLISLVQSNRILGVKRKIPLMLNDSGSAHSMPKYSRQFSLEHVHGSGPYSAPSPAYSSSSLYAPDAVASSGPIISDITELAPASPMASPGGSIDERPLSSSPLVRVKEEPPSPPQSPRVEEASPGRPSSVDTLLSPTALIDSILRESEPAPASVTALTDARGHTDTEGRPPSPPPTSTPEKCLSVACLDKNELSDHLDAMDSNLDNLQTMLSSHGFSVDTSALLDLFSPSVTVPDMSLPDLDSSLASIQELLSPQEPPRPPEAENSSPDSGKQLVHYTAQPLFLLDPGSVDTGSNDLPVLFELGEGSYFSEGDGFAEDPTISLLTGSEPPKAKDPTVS
SMILES,outcome,AC50
O=C(O)C(F)(F)C(F)(F)OC(F)(F)F,inactive,
OCC(F)(F)C(F)(F)C(F)(F)C(F)(F)C(F)(F)C(F)F,inactive,
C=CC(F)(F)C(F)(F)C(F)(F)C(F)(F)C(F)(F)C(F)(F)C(F)(F)C(F)(F)F,inactive,
CNC(=S)NC,inactive,
OCCCC(F)(F)C(F)(F)C(F)(F)C(F)(F)C(F)(F)C(F)(F)C(F)(F)F,inactive,95.1 µM (active)
CCc1ccc(C(c2ccc(CC)cc2)C(Cl)Cl)cc1,inactive,
OCCCC(F)(F)C(F)(F)C(F)(F)F,inactive,
C=C(C)C(=O)OCC(F)(F)C(F)(F)C(F)(F)F,inactive,
CCCCCCOC(=O)c1ccccc1,inactive,
COC(=O)CCC(F)(F)C(F)(F)C(F)(F)C(F)(F)F,inactive,
O=C(O)C=C(C(F)(F)F)C(F)(F)F,inactive,
O=S(=O)(O)C(F)(F)C(F)(F)C(F)(F)C(F)(F)C(F)(F)C(F)(F)C(F)(F)F,inactive,
Cc1ccc(S(=O)(=O)NCl)cc1,inactive,
C1COCCN1,inactive,
Cc1cccc(N(C)C)c1,inactive,
OCC(F)(F)C(F)(F)C(F)(F)C(F)(F)C(F)(F)C(F)(F)F,inactive,
Nc1ccc(S(=O)(=O)Nc2nccs2)cc1,inactive,
CCN(Cc1cccc(S(=O)(=O)O)c1)c1ccc(C(=C2C=CC(=[N+](CC)Cc3cccc(S(=O)(=O)O)c3)C=C2)c2ccc(O)cc2S(=O)(=O)[O-])cc1,inactive,
FC(F)(F)C(F)(F)C(F)(F)C(F)(F)C(F)(F)C(F)(F)C(F)(F)C(F)(F)CCS,inactive,
Nc1ccc(Oc2cccc(Oc3ccc(N)cc3)c2)cc1,,160 µM (active)

SMILES,outcome,AC50
O=C(O)C(F)(F)C(F)(F)C(F)(F)F,inactive,
FC(F)(F)C(F)(F)C(F)(F)C(F)(F)C(F)(F)C(F)(F)CC1CO1 (stereo not given),inactive,
CC(=O)Nc1ccc(N=Nc2cc(C)ccc2O)cc1,inactive,
O=C(O)C(F)(F)C(F)(F)C(F)(F)C(F)(F)C(F)(F)C(F)(F)C(F)(F)C(F)(F)Cl,,75.8 µM (active) and 82.1 µM (active)
NC(=O)C(F)(F)C(F)(F)C(F)(F)C(F)(F)F,inactive,
O=C(Cl)C(F)(F)C(F)(F)C(F)(F)C(F)(F)C(F)(F)C(F)(F)C(F)(F)C(F)(F)F,,49.6 µM (active)
C=CC(F)(F)C(F)(F)C(F)(F)C(F)(F)C(F)(F)C(F)(F)C(F)(F)C(F)(F)C=C,inactive,
CC(C)c1ccccc1N,inactive,
O=S(=O)(O)c1ccc2ccccc2c1,inactive,
O=C(O)C(F)(F)C(F)(F)C(F)(F)C(F)(F)F,inactive,
FC(F)(F)C(F)(F)C(F)(F)C(F)(F)C(F)(F)C(F)(F)C(F)(F)I,inactive,
CC(C)(C)c1ccc(OC2CCCCC2O)cc1 (stereo not given),inactive,
COC(OC(C)=O)c1ccccc1 (stereo not given),inactive,
CCCCCCS,inactive,
O=C(O)C(F)(F)C(F)(F)C(F)F,inactive,
CCCCNc1ccccc1,inactive,
O=C(OCCOCCOCCOC(=O)c1ccccc1)c1ccccc1,inactive,
O[Si](c1ccccc1)(c1ccccc1)c1ccccc1,inactive,
CCCCOCCOCCOC(=O)CCCCC(=O)OCCOCCOCCCC,inactive,
